According to PubChem BioAssay AID588856 (National Center for Advancing Translational Sciences (NCATS), 2011):
About 3,100 (0.76%) of roughly 410,000 compounds were called active. Many of the other results were omitted from the sample, so actives are more common in it than they were. A number with no mark means an inactive call. The call rests on the fitted dose curve; in most records, active means well fitted cell-killing curve with a large enough effect; inactive means no such curve, though single readings can be large or run the other way.

Assay: qHTS for Inhibitors of TGF-b: Cytotox Counterscreen
Settings: HepG2 CAGA-GFP viability, ATP luminescence, 18 h; series mostly up to 46.1 µM; activity change, negative = cytotoxicity: at the top concentration
In short: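 HepG2 CAGA-GFP cells (1000/well, DMEM with 1% FBS) received compound, then TGF-beta at 500 pg/mL final, and were incubated 18 hours at 37 degrees C. Viability was read by CellTiter-Glo luminescence. Media-only wells were set as complete cell-killing and DMSO as no toxicity.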
Potency means the concentration at half of the fitted maximal effect.

Row | SMILES | activity change, negative = cytotoxicity | Potency
1 | C=C1CCN(Cc2ccc(OC)cc2)S(=O)(=O)c2ccccc21 | 9.57% | –
2 | Cc1ccc2c(=O)c(C(=O)c3ccc(Cl)cc3)cn(CC(=O)NC3CCCCC3)c2n1 | 2.27% | –
3 | CC(=O)c1ccc(NC(=O)C2CCN(S(=O)(=O)c3c(C)noc3/C=C/c3ccc(C)cc3)CC2)cc1 | 6.96% | –
4 | COc1ccc(C(=O)/C=C/c2cccnc2)c(OC)c1 | – | 15.8 µM (active)
5 | CC(C)c1ccc(Cn2c(COc3ccccc3)nc3ccccc32)cc1 | -27.8% | –
6 | CC(=O)OCC(NC(=O)C(Cc1ccccc1)NC(=O)OC(C)(C)C)C1OC(n2ccc(=O)[nH]c2=O)C(OC(C)=O)C1OC(C)=O (centres undefined) | 5.66% | –
7 | OC(CN=c1sc2ccccc2n1CC(O)COc1ccccc1)COc1ccccc1 (centres undefined) | – | 14.1 µM (active)
8 | CCOc1ccccc1CNC(=O)c1ccc2c(c1)nc1n2CCC(C)C1 (centres undefined) | 0.917% | –
9 | CN(Cc1ccccc1)c1ncnc2onc(-c3ccc(F)cc3)c12 | -7.14% | –
10 | CCn1c(SCC(=O)N/N=C/C=C/c2ccccc2[N+](=O)[O-])nnc1-c1ccccc1 | -22.3% | –
11 | Oc1ccccc1-c1nc(/C=C/c2ccc(F)cc2)no1 | -4.32% | –
12 | COc1ccc(CN2C(CC(=O)Nc3cccnc3)c3ccc(C(F)(F)F)cc3S2(=O)=O)cc1 (centres undefined) | -2.15% | –
13 | CCOc1ccc(OCC)c(NS(=O)(=O)c2ccc3[nH]c(=O)ccc3c2)c1 | -16% | –
14 | C(=Nc1ccc(/C=C/c2ccnc3ccccc23)cc1)c1cc2c3c(c1)CCCN3CCC2 | -21.8% | –
15 | COCCCn1c(=O)/c(=C/c2ccccc2OC(C)C)s/c1=C(\C#N)C(=O)Nc1ccc(C(=O)O)cc1 | – | 12.6 µM (active)
16 | O=C(CSc1nnc(-c2ccncc2)n1-c1ccccc1)Nc1ccc(Cl)c(Cl)c1 | -32.6% | –
17 | O=C(CC1Nc2ccccc2NC1=O)Nc1ccccc1 (centres undefined) | – | 12.6 µM (active)
18 | CCOc1ccccc1N(CC)C(=O)c1cc2ccc3cccnc3c2[nH]1 | – | 12.6 µM (active)
19 | O=C(NCc1ccccn1)[C@]1(C(F)(F)F)C[C@H](CCc2ccccc2)CCCO1 | -0.451% | –
20 | O=C(O)c1c(Br)c(Br)c(Br)c(Br)c1C1c2ccc(O)cc2Oc2cc(O)ccc21 | 1.05% | –
21 | c1ccc2c(CCN3CCNC[C@H]3Cc3cccc4ccccc34)cccc2c1 | – | 12.6 µM (active)
22 | O=C(CN1c2ccccc2S(=O)(=O)c2ccccc21)Nc1cccc(C(F)(F)F)c1 | -28.4% | –
23 | NNC(=O)c1cnn(-c2ccccc2)c1C(F)(F)F | 14.9% | –
24 | O=C(CSc1nc(=O)[nH]c2c1CCCC2)Nc1cc(C(F)(F)F)ccc1Cl | -17.4% | –
25 | OCC(O)C(O)C(O)C(O)C=Nc1ccc(/C=C/c2ccnc3ccccc23)cc1 (centres undefined) | -37% | –

Row | SMILES | activity change, negative = cytotoxicity | Potency
26 | COc1ccc(C(CCN(Cc2ccc(OC)c(OC)c2)C(=O)CCl)c2ccccc2)cc1 (centres undefined) | – | 11.2 µM (active)
27 | CCOc1ccc(Nc2nc3c(S(=O)(=O)c4cccc(Cl)c4)nnn3c3ccsc23)cc1 | -14.5% | –
28 | CCCOc1ccc(N2CC(C(=O)Nc3ccccn3)CC2=O)cc1 (centres undefined) | -3.04% | –
29 | CC(C)(C)OC(=O)N(Cc1ccco1)S(=O)(=O)c1ccccc1Br | 49% | –
30 | C=C1CCN(C(CC(C)C)C(=O)NCc2cc(OC)c(OC)c(OC)c2)S(=O)(=O)c2ccccc21 (centres undefined) | -4.21% | –
31 | Cc1ccc(C)c(S(=O)(=O)n2nc(C)c(S(=O)(=O)N3CCC(C)CC3)c2C)c1 | -2.91% | –
32 | CCC(=O)N1CCc2cc(S(=O)(=O)NC(C(=O)Nc3ccc(C(C)=O)cc3)C(C)C)ccc21 (centres undefined) | -14.7% | –
33 | NC(Cc1ccc(F)cc1)c1csc(Nc2nncc3ccccc23)n1 (centres undefined) | – | 15.8 µM (active)
34 | O=C1NC(Nc2nc3ccccc3s2)(C(F)(F)F)C(=O)N1C1CCCCC1 (centres undefined) | – | 11.2 µM (active)
35 | Cc1ccc(F)cc1NC(=O)CCSc1nc(-c2ccco2)cc(C(F)(F)F)n1 | -14.5% | –
36 | COc1ccccc1CNC(=O)CCn1c(=O)c2ccccc2n(CC(=O)Nc2cccc(Cl)c2)c1=O | -16.8% | –
37 | O=C(CC1NCCc2ccccc21)Nc1cccc(Cl)c1 (centres undefined) | -10.5% | –
38 | CCOc1cccc2cc(-c3cn4c(n3)sc3cc(C)ccc34)c(=O)oc12 | -0.0206% | –
39 | COc1ccc(-c2nc3cc(C)ccn3c2NC2CCCCC2)cc1SC1CCCCC1 | -20.8% | –
40 | COc1ccc(C(=O)NCC(c2ccco2)N2CCc3ccccc32)cc1OC (centres undefined) | -41.6% | –
41 | Cc1ccccc1CN1CCC(C(=O)Nc2ccc(Oc3cccnc3)cc2)CC1 | -16.9% | –
42 | Cc1ccc(CNC(=O)CCc2c(C)nc3c(c(C)nn3-c3ccccc3)c2C)cc1 | -0.273% | –
43 | O=C(c1cccc(Br)c1)N1CCN(Cc2cc(=O)n3nc(-c4ccccc4)sc3n2)CC1 | -18.3% | –
44 | CCc1ccc(C(=O)CC2(O)C(=O)N(CCc3ccccc3)c3ccc(Br)cc32)cc1 (centres undefined) | – | 14.1 µM (active)
45 | CCN(C(=O)Cn1c(=O)nc(-c2ccccc2)c2cc(Cl)ccc21)c1cccc(C)c1 | 6.33% | –
46 | O=C(N[C@@H]1C/C=C\C[C@@H](CC(=O)N(CCO)Cc2ccccc2)C(=O)N[C@H](Cc2ccccc2)COC1=O)OCC1c2ccccc2-c2ccccc21 | -12.3% | –
47 | COc1cccc(CN(C)CC(O)COC(c2ccccc2)c2ccccc2C)c1 (centres undefined) | -80.7% | –
48 | CC(C)c1ccc(OCC(=O)N(Cc2ccc(N(C)C)cc2)C2CCS(=O)(=O)C2)cc1 (centres undefined) | -10.2% | –
49 | CCCc1cc(-c2nc(-c3ccc(C)cc3)cs2)ccn1 | – | 10 µM (active)
50 | CCc1ccc(C(CNc2nc(C(F)(F)F)nc3ccccc23)N(C)C)cc1 (centres undefined) | – | 20 µM (active)

Row | SMILES | activity change, negative = cytotoxicity | Potency
51 | Cc1c(CCO)sc[n+]1CC(=O)c1ccc2ccccc2c1 | -31.7% | –
52 | COc1ccc(CCNCc2c(-c3ccccc3)n(C)c3ccccc23)cc1 | – | 12.6 µM (active)
53 | O=C(CCOc1ccccc1)N(Cc1cccnc1)c1nc2ccc(Cl)cc2s1 | -23.5% | –
54 | Cc1ccsc1/C=N/NC(=O)Cc1cc(=O)[nH][nH]1 | 0.602% | –
55 | Cc1ccc(Oc2ccc3c(c2)C(=O)N(c2cccc4cccnc24)C3=O)cc1 | 18.4% | –
56 | CC(C)(C)C1CCC(NC(=O)c2cnn3c2NC(=C2CC2)C=C3C(F)F)CC1 (centres undefined) | -16.9% | –
57 | Nc1ncc(S(=O)(=O)Nc2ccc(OC(F)(F)F)cc2)cn1 | -7.99% | –
58 | COc1cccc(CNCCc2c[nH]c3ccccc23)c1OCc1ccccc1F | – | 17.8 µM (active)
59 | CC(=O)OC1=C(C(C)=O)N(Cc2ccccc2)S(=O)(=O)c2ccccc21 | -6.4% | –
60 | O=C(NC1(C(F)(F)F)N=C(c2ccccc2)N(C2CCCCC2)C1=O)c1ccccc1F (centres undefined) | -0.647% | –
61 | CCOCCCNC(=O)c1cn(CC)c2ccc(S(=O)(=O)N3CCc4ccccc4C3)cc2c1=O | -29% | –
62 | c1ccc2[nH]c(-c3nc4ccccc4[nH]3)nc2c1 | – | 10 µM (active)
63 | CCN(CC)/[N+]([O-])=N/Oc1cc(O/[N+]([O-])=N/N2CCCC2CO)c([N+](=O)[O-])cc1[N+](=O)[O-] (centres undefined) | -4.3% | –
64 | COc1cc(OC)c(C2C=C(C(=O)O)Nc3ncnn32)cc1OC (centres undefined) | -5.04% | –
65 | O=C(c1cnn2c1NC(=C1CC1)C=C2C(F)F)N1CCc2ccccc2C1 | -9.79% | –
66 | Cc1cccc(-c2nnc(SC(C)C(=O)Nc3ccccc3)n2C)c1 (centres undefined) | -21.4% | –
67 | CCC(C)c1ccc2oc(-c3ccc(NC(=O)c4cc5ccccc5o4)cc3)nc2c1 (centres undefined) | 0.606% | –
68 | O=C(Nc1ccccc1Cl)N1CCC(CN2CCCC2)CC1 | -7.37% | –
69 | CSc1ccccc1-c1nnc(NC(=O)c2ccc3c(c2)OCCO3)o1 | -17% | –
70 | Cc1cccc(-n2c(SCC(N)=O)nc3c(oc4ccccc43)c2=O)c1 | -24.7% | –
71 | COc1ccc(Nc2ncc(C(=O)Nc3cc(C)ccc3OC)c3ccccc23)cc1 | 2.26% | –
72 | COC(=O)c1sc(-c2ccc(C(C)(C)C)cc2)cc1NC(=O)/C=C/C(=O)O | – | 7.08 µM (active)
73 | COc1ccc(Cn2c(=O)sc3ccccc32)cc1OC | -12.6% | –
74 | O=C(O)c1ccc(Nc2nc(-c3ccccc3)c3cc(Br)ccc3n2)cc1 | 1.26% | –
75 | COc1ccc(NC(=O)CCCN2C(=O)CCn3nc(-c4cn(C)c5ccccc45)cc32)cc1OC | -1.61% | –

Row | SMILES | activity change, negative = cytotoxicity | Potency
76 | O=C(N/N=C/c1cccc2cccnc12)[C@H]1C[C@@H]1c1ccccc1 | -31.3% | –
77 | O=S1(=O)CCC(NC(=S)SCc2ccccc2Br)C1 (centres undefined) | -120% | –
78 | O=C(CC(O)(C(F)(F)F)C(F)(F)F)Nc1ccc(Cl)c(Cl)c1 | – | 10 µM (active)
79 | COc1ccc(/C=C/c2ccccn2)cc1OC | 0.583% | –
80 | O=C(/C=C/Sc1ncn[nH]1)c1ccc(Cl)cc1 | – | 12.6 µM (active)
81 | CC1(C)Cc2ccccc2-c2c[nH]c(=O)n21 | -4.31% | –
82 | CCOc1ccc(OCC)c(NC(=O)c2cc(C)nc3c2c(C)nn3-c2cccc(Cl)c2C)c1 | -9.94% | –
83 | Cc1cccc(NC(=O)c2ccc([N+](=O)[O-])o2)c1 | – | 22.4 µM (active)
84 | CC(C)c1ccc(S(=O)(=O)Nc2ccc(O)c(Sc3nc4ccccc4s3)c2)cc1 | -40.8% | –
85 | Cc1nn(Cc2ccc(F)cc2)c(C)c1NC(=O)c1cc(CC(C)C)on1 | -16.7% | –
86 | COc1ccc(NC(=O)Nc2cccc(-c3noc(C)n3)c2)cc1 | -21.4% | –
87 | CCCn1c(NCc2ccccc2F)nc2ccccc21 | -15.9% | –
88 | CCOc1ccccc1N(CC)C(=O)Nc1cn(C)c(=O)c2ccccc12 | -16.5% | –
89 | Cc1cc(NS(=O)(=O)c2ccc3oc(=O)c4ncn(C)c4c3c2)ccc1Br | – | 11.2 µM (active)
90 | CCOC(=O)c1c(NC(=O)C(C)Sc2c[nH]c3ccccc23)sc2c1CCC2 (centres undefined) | – | 25.1 µM (active)
91 | O=C(Nc1cccc(-c2cccc(Cl)c2)c1)C1CCN(C2CCC2)CC1 | -73.6% | –
92 | CCC(C)Cn1c(O)cc2nn(-c3nc4ccccc4s3)c(=O)c-2c1C (centres undefined) | -4.55% | –
93 | Cc1ccc(Cl)cc1N1CCN(C(=O)C2CCC(CNS(=O)(=O)c3cccs3)CC2)CC1 (centres undefined) | -0.372% | –
94 | Cc1oc2ccc(O)c(CN3CCCCC3)c2c1C(=O)Nc1cccc(C(F)(F)F)c1 | -71.8% | –
95 | Cc1cccc(NC(=O)N2CCC(CN3CCc4ccccc4C3)CC2)c1C | -0.594% | –
96 | COc1ccc(CNC(=O)C(Cc2ccccc2)n2cccc2)cc1 (centres undefined) | 1.79% | –
97 | COc1cc(/C=C/C(=O)O)cc(S(=O)(=O)Nc2ccccc2SC)c1OC | 22.3% | –
98 | CCc1ccc(NC(=O)C2CCCN2S(=O)(=O)c2ccc3nc(-c4ccccc4)[nH]c3c2)cc1 (centres undefined) | -33.6% | –
99 | O=C(C1COc2ccccc2O1)N(Cc1cccnc1)c1nc2c(F)cc(F)cc2s1 (centres undefined) | -4.6% | –
